Results filed as inconclusive are left out. Unmarked numbers belong to inactive results. The source made the active and inactive calls. Calls come from the whole dose curve.
The compounds below were run against Progesterone receptor (Homo sapiens) (UniProt P06401) (assay: qHTS assay to identify small molecule agonists of the progesterone receptor (PR) signaling pathway (AID 1346784; note: nearly all actives have a fitted effect of over 30% in size)). Conditions: PR-UAS-bla HEK293T, beta-lactamase FRET ratio, 16 h; series mostly up to 92.4 µM; activation: at the top concentration.
Excerpt: U.S. Tox21 Program National Center for Advancing Translational Sciences [NCATS] NIH Chemical Genomics Center [NCGC] U.S. Environmental Protection Agency [EPA] National Institutes of Environmental Health Sciences [NIEHS] National Toxicology Program [NTP] U.S. Food and Drug Administration [FDA] […] Endocrine disrupting chemicals (EDCs) and their interactions with steroid hormone receptors like PR causes disruption of normal endocrine function. To identify the compounds that activate PR signaling, a PR-UAS-bla GripTite cell line i.e. PR-UAS-bla HEK 293T (Invitrogen, Carlsbad, CA, USA) containing a beta-lactamase reporter gene under the control of an Upstream Activator Sequence (UAS) was used to screen Tox21 10K compound library.
Tox21 Assay Protocol Summary: PR-UAS-bla HEK 293T cells were dispensed at 3,000 cells/5 uL of assay medium containing 2% charcoal stripped FBS per well into black wall/clear-bottom 1536-well plates using a Multidrop Combi (ThermoFisher Scientific, Waltham, MA) dispenser. After the assay plates were incubated at a 37C and 5% CO2 for 6hr, 23 nL of compounds dissolved in DMSO, positive controls or DMSO only was transferred to the assay plate by a Pintool station (Kalypsys, San Diego, CA). The plates were incubated at 37C and 5% CO2 for 16hr. Then 1 uL of LiveBLAzer B/G FRET substrate was added using a BioRAPTR FRD (Flying Reagent Dispenser, Aurora Discovery, San Diego, CA). After the plates were incubated at room temperature for 2 hours, fluorescence intensity was measured by an Envision plate reader (PerkinElmer, Shelton, CT).
% is set by controls: 0 for no effect and ±100 for the full control effect; potency is the fitted concentration of half-maximal effect.

Sequence of Progesterone receptor (Homo sapiens) (P06401 whole entry, looked up): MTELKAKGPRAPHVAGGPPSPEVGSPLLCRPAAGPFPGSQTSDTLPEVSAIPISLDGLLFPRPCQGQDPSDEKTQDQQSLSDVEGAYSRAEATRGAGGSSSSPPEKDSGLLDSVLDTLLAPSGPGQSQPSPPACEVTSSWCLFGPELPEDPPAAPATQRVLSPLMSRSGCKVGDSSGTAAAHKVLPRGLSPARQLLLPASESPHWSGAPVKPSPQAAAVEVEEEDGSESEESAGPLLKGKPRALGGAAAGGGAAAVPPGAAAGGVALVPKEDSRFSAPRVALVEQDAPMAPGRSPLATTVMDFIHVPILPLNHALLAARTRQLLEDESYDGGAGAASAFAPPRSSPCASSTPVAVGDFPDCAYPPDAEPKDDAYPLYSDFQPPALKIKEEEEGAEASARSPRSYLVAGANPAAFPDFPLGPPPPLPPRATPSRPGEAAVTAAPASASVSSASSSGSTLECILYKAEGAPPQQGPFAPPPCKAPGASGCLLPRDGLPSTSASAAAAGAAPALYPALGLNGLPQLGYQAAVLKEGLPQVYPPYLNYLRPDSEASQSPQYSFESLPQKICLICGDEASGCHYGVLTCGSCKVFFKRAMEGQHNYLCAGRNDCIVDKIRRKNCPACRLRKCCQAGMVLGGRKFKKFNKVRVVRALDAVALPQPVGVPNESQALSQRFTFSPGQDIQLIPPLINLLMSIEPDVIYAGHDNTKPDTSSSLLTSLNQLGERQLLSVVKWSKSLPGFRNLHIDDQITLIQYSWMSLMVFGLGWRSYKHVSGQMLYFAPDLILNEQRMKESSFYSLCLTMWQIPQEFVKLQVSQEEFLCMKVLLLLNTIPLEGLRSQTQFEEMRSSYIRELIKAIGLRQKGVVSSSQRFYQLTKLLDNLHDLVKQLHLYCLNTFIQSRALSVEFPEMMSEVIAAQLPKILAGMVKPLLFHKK

Compound	activation	Potency
c1ccc(CNCCNCc2ccccc2)cc1	-2.78% [at 42.5 µM]	–
O=C1CCCCCCCCCCCC(=O)OCCO1	-0.502%	–
C[Si](C)(CCCN)O[Si](C)(C)CCCN	-2.58%	–
CC1CCC(=O)C1=O (stereo not given)	-5.33%	–
CC(C)Cc1ccc(C(C)C(=O)OCc2ccccn2)cc1 (stereo not given)	4.37% [at 42.5 µM]	–
CCCCc1ncc(/C=C(\Cc2cccs2)C(=O)O)n1Cc1ccc(C(=O)O)cc1	-0.265% [at 42.5 µM]	–
O=C(NCC1CN(c2ccc(N3CCOCC3=O)cc2)C(=O)O1)c1ccc(Cl)s1 (stereo not given)	-0.701% [at 42.5 µM]	–
CC1=CC=C(C(C)C)CC1	-2.39%	–
CN1C[C@H]2c3ccccc3Oc3ccc(Cl)cc3[C@@H]2C1	-7.31% [at 42.5 µM]	–
Nc1ccccc1S(=O)(=O)c1ccccc1	0.245%	–
Cc1c(N)cccc1[N+](=O)[O-]	-3.22%	–
Nc1ccc([N+](=O)[O-])c(C(F)(F)F)c1	3.89% [at 42.5 µM]	–
CN(C)CCOC(c1ccccc1)c1ccc(Br)cc1 (stereo not given)	-12.3% [at 42.5 µM]	–
COc1ccc(C(=O)c2ccc(OC)cc2O)c(O)c1	-0.906%	–
CC(C)(O)c1ccc(CNC(=O)c2cccnc2Oc2ccc(F)cc2)cc1	-0.0505%	–
C#CCN(C)CCCOc1ccc(Cl)cc1Cl	0.291% [at 42.5 µM]	–
Nc1cccc([N+](=O)[O-])c1	-2.43%	–
CC(C)(C)OCC1CO1 (stereo not given)	-1.19%	–
CCCCc1nc2cccnc2n1Cc1ccc(-c2ccccc2-c2nnn[nH]2)cc1	-4.06%	–
S=C([S-])NCCNC(=S)[S-].[Mn+2]	10.1%	–

Compound	activation	Potency
CNC(=O)CN(CCN(CCN(CC(=O)[O-])CC(=O)NC)CC(=O)[O-])CC(=O)[O-].O.[Gd+3]	-1.86% [at 42.5 µM]	–
O=C1OC(CN2CCOCC2)CN1/N=C/c1ccc([N+](=O)[O-])o1 (stereo not given)	1.69% [at 42.5 µM]	–
CC1(c2ccccc2)OC(C(=O)O)=CC1=O (stereo not given)	-0.0189% [at 42.5 µM]	–
CCn1cc(C(=O)O)c(=O)c2cnc(N3CCNCC3)nc21	-0.73% [at 42.5 µM]	–
COc1cccc(N(C)C(=S)Oc2ccc3c(c2)CCCC3)n1	1.89% [at 42.5 µM]	–
O=[N+]([O-])c1cccc(S(=O)(=O)O)c1	20.9%	–
CCCCCCCN	-0.0675%	–
Cc1oc(-c2ccccc2)nc1CCOc1cccc2c1ccn2CCC(=O)O	4.02%	–
COc1cc2nc(Cl)nc(N)c2cc1OC	3.25% [at 42.5 µM]	–
O=C(O)CC(=O)C(=O)O	0.189%	–
Cc1ccccc1S(=O)(=O)O	-0.0276%	–
O=C(c1ccc(F)cc1)C1CCN(CCn2c(=S)[nH]c3ccccc3c2=O)CC1	-0.593% [at 42.5 µM]	–
NCCCN1CCOCC1	-1.66%	–
CCO[C@H](Cc1ccc(OCCc2ccc(OS(C)(=O)=O)cc2)cc1)C(=O)O	0.0221% [at 42.5 µM]	–
Brc1c2ccccc2c(Br)c2ccccc12	5.54% [at 8.39 µM]	–
CN(C)CCCN1c2ccccc2Sc2ccccc21	-2.86% [at 42.5 µM]	–
C[C@H]1C[C@H]2[C@@H]3CCC4=CC(=O)C=C[C@]4(C)[C@@]3(Cl)[C@@H](O)C[C@]2(C)[C@@]1(O)C(=O)CO	–	23.7 nM (active)
C=C(C)C(=O)OCCO	1.52%	–
CC/C=C\CCOC(=O)CC	0.723%	–
CC(COCCO)OCCO (stereo not given)	-0.159%	–
